Compound activity (PubChem BioAssay)
Most compounds without a hit are left out; they make up all but 11% or so of the library.
3T3 cytotox – cytotoxic compounds in NIH 3T3 cells | hit rate 4.3% among 94,000 | NIH 3T3 viability, CellTiter-Glo ATP luminescence, 48-72 h | Potency, µM (titrated, usually from 96.7 µM), for inactives: at the top dose activity change, negative = cytotoxicity, actives largely listed as inhibitors | AID 1345082; also: nearly all actives have a fitted effect of over 55% in size
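Cells were seeded at 400 per well, treated with pin-transferred compound, and kept 48 or 72 hr at 37 °C before CellTiter-Glo addition and luminescence imaging of cellular ATP.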
Luciferase inh – inhibitors of firefly (Photinus pyralis) luciferase. P08659. purified P. pyralis luciferase, luminescence, biochemical. Potency, µM (highest dose often 115 µM), most hits filed as inhibitors. hit rate 2.5% among 76,000. AID 1347043; also: nearly all actives have a fitted effect of over 65% in size
Target sequence (P08659 whole entry, looked up): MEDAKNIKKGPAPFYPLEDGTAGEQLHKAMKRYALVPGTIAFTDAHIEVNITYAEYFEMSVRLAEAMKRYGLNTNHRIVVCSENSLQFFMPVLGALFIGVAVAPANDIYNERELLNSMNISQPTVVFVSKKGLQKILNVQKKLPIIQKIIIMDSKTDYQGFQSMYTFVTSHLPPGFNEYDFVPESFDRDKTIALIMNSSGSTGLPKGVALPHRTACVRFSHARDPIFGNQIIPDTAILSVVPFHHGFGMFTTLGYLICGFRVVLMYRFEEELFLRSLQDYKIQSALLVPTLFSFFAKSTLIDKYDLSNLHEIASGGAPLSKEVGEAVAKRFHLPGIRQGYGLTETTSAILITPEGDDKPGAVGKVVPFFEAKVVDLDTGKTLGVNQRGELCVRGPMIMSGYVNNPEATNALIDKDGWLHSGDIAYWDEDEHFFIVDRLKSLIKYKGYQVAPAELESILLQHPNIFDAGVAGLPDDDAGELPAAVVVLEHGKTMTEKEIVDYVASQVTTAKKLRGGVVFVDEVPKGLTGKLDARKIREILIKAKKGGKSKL
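Luminescence read by CCD imaging after purified firefly luciferase (10nM final) was added to substrate buffer holding 10uM D-luciferin and 10uM ATP, pH 7.5, pre-dosed with compound.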
NPR1 antag – human Npr1 receptor antagonism. Potency, µM (titrated, usually from 46.3 µM), inactives show top-dose activity change, negative = inhibition, actives largely listed as inhibitors. P16066. AID 1347048. HEK293 hNpr1 GloSensor cGMP, ANP-stimulated luminescence. hit rate 1.6% among 76,000; calls by dose curve; also: nearly all actives have a fitted effect of over 60% in size
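Compound pre-incubated 30 min at room temperature on GloSensor-loaded HEK293 cells stably carrying hNpr1 and the pGS-40F cGMP biosensor. Stimulation uses hNppA at 0.1 nM final; luminescence is taken at baseline and 20 min post-agonist.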
HEK cytotox – cytotoxic compounds in HEK 293 cells | HEK 293 viability, ATP luminescence (CellTiter-Glo), 48-72 h | Potency, µM (top dose mostly 115 µM), without a hit: at the highest dose activity change, negative = cytotoxicity, most hits filed as inhibitors | hit rate 6.6% among 94,000 | AID 1345083; also: nearly all actives have a fitted effect of over 60% in size
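HEK 293 cells seeded at 250 cells/well were exposed to compound for 48 or 72 hr at 37 degree Celsius. Viability taken as ATP content by CellTiter-Glo luminescence.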
An asterisk follows results filed as active; i = inactive; ? = inconclusive; . = no result given; ! = repeats disagree; [ ] = dose if it differs, or a comment. Unless noted, calls follow the shape of the dose curve; as a rule, active = well fitted curve in the direction sought with a large enough effect; inconclusive = small, poorly fitted or top-dose-only effect, or another doubt; inactive = no such curve, though single readings can be large; an effect the other way counts as inactive or inconclusive. % is scaled to controls: 0 for no effect and ±100 for the full control effect; potency is read from the fitted curve at half-maximal effect.

SMILES | 3T3 cytotox | Luciferase inh | NPR1 antag | HEK cytotox
COCCNC(=O)c1ccc2nnc(-c3ccccc3OC)n2c1 | -16%[138 µM] | . | . | -9%[172 µM]
CC(C)(C)c1ccnc(N[C@H]2CO[C@H]3[C@@H]2OC[C@@H]3NC(=O)CCCC(=O)O)n1 | 1%[174 µM] | i | -3%[70.6 µM] | -2%[172 µM]
COCCNC(=O)Cc1ccc(N(Cc2ccc(F)cc2)C(=O)c2ccco2)cc1 | -22% | i | -12% | -31%
CC1CCCCN1CCN(C)c1nc(-c2ccncc2)nc2c1cnn2C (centres undefined) | ? | i | -1% | ?
O=C(NCC1CCN(c2cc(-c3ccc(Cl)cc3)[nH]n2)CC1)c1ccc[nH]1 | 22µM* | i | -22% | ?
CCCc1nc(NCc2ccc(-c3noc(C)n3)cc2)c2cnn(C)c2n1 | ? | i | 11µM* | 18µM*
COc1ccccc1C(=O)NC1CCCN(Cc2cccc(-c3ccc(C)c(Cl)c3)c2)C1 (centres undefined) | ? | . | . | 40µM*
O=C1Nc2ccccc2CN(Cc2ccc(F)cc2)C12CCNCC2 | ? | . | . | 40µM*
COc1ccc(-c2ccc3c(c2)C(=O)N2CC[C@H](NC(=O)COCC(=O)O)[C@H]2C(=O)N3)c(OC)c1 | -16% | ? | 1% | -24%
Cc1ccc(C)c(OCC(=O)c2ccc3c(c2)N(C(C)C(=O)NCC2CCCO2)C(=O)CO3)c1 (centres undefined) | -22% | i | 6% | 45µM*
CC(C)CC(=O)NC1CCN(c2cnn(Cc3ccccc3)c(=O)c2)CC1 | -15% | i | 6% | -23%
COc1cc(NC(=O)c2ccc3c(c2)N(C)C2CCCCCN2C3=O)cc(OC)c1OC (centres undefined) | 35µM* | i | -20% | 40µM*
c1cncc(Cc2noc(C3CN(Cc4ccsc4)C3)n2)c1 | 25µM* | i | -6% | ?
Cc1cccc(N2CCN(C(=O)C3c4ccccc4CC(=O)N3C)CC2)c1C (centres undefined) | ? | i | -23% | ?
COc1ccc(C)cc1-c1ccc(COc2ccc3c(cnn3CCC(=O)O)c2)cc1 | -16%[138 µM] | i | -1%[70.6 µM] | ?
O=C(Cc1ccccc1Cl)N1CCN(C(=O)c2nnn3c2COC(c2ccc(F)cc2)C3)CC1 (centres undefined) | -23% | i | -2% | -7%
CC(=O)N1CCC2(CC1)CC(N(C(=O)NC(C)C)C1CC1)CCO2 (centres undefined) | -17% | . | . | -4%
CCCCc1ccc(-n2cc(CN3CCN(C(C)=O)CC(O)C3)cn2)cc1 (centres undefined) | ? | 40µM* | -3% | ?
O=C(NCC1CCCCC1)C1CCN(c2nccc(Nc3ccccc3Cl)n2)CC1 | 32µM* | . | . | 35µM*
COC[C@@H]1CN(Cc2cccc(C(F)(F)F)c2)C[C@H]1C(=O)NC1CC1 | -19% | i | 1% | ?
COc1cc2c(cc1OC)C(CNC(=O)c1cccs1)N(C(=O)Nc1cccc(F)c1)CC2 (centres undefined) | -19% | i | -3% | ?
CCc1noc(-c2nc(-c3ccccc3OC)no2)n1 | -6% | i | -2% | ?
COc1cccc(-c2ccc(CN3CCCC3C(=O)N3CCOCC3)cc2)c1 (centres undefined) | -26% | . | . | ?
O=C(Nc1ccc2c(N3CCCCC3)ncnc2c1)c1ccc(F)cc1F | 22µM* | ? | 3% | 16µM*
Cc1ccccc1-c1nccc2c(=O)cc(-c3ccncc3)oc12 | ? | i | 6%[70.6 µM] | 100µM*
SMILES | 3T3 cytotox | Luciferase inh | NPR1 antag | HEK cytotox
CC(C)NC(=O)N1CCCC(Cn2c(C3CC3)nc3cccnc32)C1 (centres undefined) | -20% | i | -2% | 13%
Cc1ccc(Nc2ccnc(N3CCCC(C(=O)NCCc4ccc(F)cc4)C3)n2)cc1 (centres undefined) | 32µM* | . | . | 32µM*
Cc1noc(-c2ccccc2Cl)c1C(=O)NCCCc1ccccc1 | ? | i | 0% | 45µM*
O=C(NCCN1CCOCC1)[C@H]1C[C@@H](O)[C@H](O)[C@@H]2N=C(Nc3ccc(-n4cccn4)cc3)S[C@@H]21 | -16% | 35µM* | 0% | -18%
COc1ccc(CC(=O)N2CCN(c3nccc(Nc4ccccc4F)n3)CC2)cc1 | ? | . | . | 45µM*
CCCNc1cc(N2CCC(CCC(=O)NCC)CC2)ncn1 | -7% | i | -14% | i
COc1cccc(CNC(=O)c2ccc3nnc(-c4ccc([S+](C)(=O)[O-])cc4)n3c2)c1 | -10% | . | . | -11%
O=C(Nc1ccc2ncnc(N3CCCCC3)c2c1)c1ccc(F)cc1F | ? | i | -15% | ?
FC(F)(F)Oc1ccc(Nc2cnc3ccc(N4CCOCC4)nn23)cc1 | ? | i | -5%[70.6 µM] | 50µM*
COc1ccc(Nc2ccnc(N3CCC(C(=O)N4CCN(Cc5ccccc5)CC4)CC3)n2)cc1 | ? | . | . | 32µM*
Cc1cc(C)c(CNC(=O)c2nc(-c3ccnn3C)cc3c2ccn3C(C)C)c(=O)[nH]1 | 89µM* | i | -1%[70.6 µM] | ?
Cc1ccc(NC(=O)N2C[C@@H](F)C[C@H]2C(=O)N2CCc3ccccc3C2)cc1F | 35µM* | i | -1% | 40µM*
CCNC(=O)N1CCC(c2noc(-c3ccccc3)n2)C1 (centres undefined) | -10% | i | 7% | -2%
O=C(NCCc1ccccc1)C1CCN(Cc2ccccc2-c2ccccc2F)CC1 | -21% | . | . | ?
O=C(Nc1cccnc1)c1nc2c(o1)CCN(Cc1ccc(F)c(F)c1)CC2 | ? | 71µM* | 28µM* | ?
C#CCNC(=O)[C@@H]1Cc2cn(Cc3cccnc3)c3cccc(c23)[C@H](CC(C)C)N1 | 79µM* | i | -1%[70.6 µM] | 56µM*
CC(C)C[C@@H]1N[C@H](C(=O)N2CCN(C)CC2)Cc2cn(Cc3cccnc3)c3cccc1c23 | -9% | i | 2% | -12%
COc1ccc(-c2cccc(C(=O)NCc3ccc(F)cc3)c2)nn1 | ? | . | . | 89µM*
Cc1csc(CN(C)C(=O)CC(c2ccccc2)c2ccc3c(c2)OCO3)n1 (centres undefined) | -23% | 32µM* | -31% | 45µM*
O=C(NCC1CC1)c1nc2c(o1)CCN(Cc1cccc(F)c1)CC2 | ? | i | ? | ?
COC1CN(c2cccc(F)c2)C12CCN(C(=O)C1CCC1)CC2 (centres undefined) | -19% | i | 3% | ?
O=C(c1ccccn1)N1C[C@@H]2C[C@H](C1)c1ccc(NS(=O)(=O)Cc3ccccc3)c(=O)n1C2 | i | i | 4% | -14%
CC(C)c1ccc(C(=O)N2CCC(Oc3ccc(C(=O)N(C)C)cn3)CC2)cc1 | -21% | i | -13% | ?
CCOc1ccccc1C(=O)NC1CCN(c2cc(-c3ccc(OC)cc3)[nH]n2)C1 (centres undefined) | 35µM* | i | -19% | ?
